# Compounds with a hit are over-represented: about 2.3% of the library has one in this group of screens.
# DENV2 CPE rescue = inhibitors of DENV2 cytopathic effect; hit rate 1.7% among 350,000; DENV2-infected cells, cytopathic effect rescue, plate reader; AID 651640; CPE inhibition, % at 9.99 µM; in the data active = CPE inhibition above about 20%, passing the limit was not always enough; inconclusive = no clear call, values can overlap the other calls; tested in BHK-21 cells;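 note: 0% = median of neutral control wells and 100% = median of positive control wells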
# Rtt109 HAT inh = blocks Candida albicans Rtt109/Vps75 acetyltransferase activity; Q5AAJ8; purified Rtt109/Vps75, ThioGlo CoA-SH fluorescence, 4 h; inhibition, % at 34.9 µM; hit rate 0.16% among 330,000;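 active = inhibition of at least 50% in every replicate; inconclusive = best replicate reaches 50% inhibition but some replicates fall short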
# PDI inh = inhibitors of human protein disulfide isomerase. P07237. PDI insulin aggregation turbidity, A650, 90 min. inhibition, % at 10 µM. hit rate 0.052% among 350,000. AID 588391;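 active = mean inhibition across replicates of 30% or more, whatever share of single replicates reach that level; inconclusive = mean inhibition below 30% while every single replicate reaches 30%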
# SIRT5 block = blocks human SIRT5 desuccinylation of peptide | hit rate 1.1% among 330,000 | Q9NXA8 | Purified SirT5, succinyl-peptide AMC, trypsin-coupled fluorescence | inhibition, % at 15 µM; in the data active = inhibition above about 15%; inconclusive = no clear call, values can overlap the other calls
# ERp5 inh = inhibitors of human ERp5; Q15084; ERp5 insulin aggregation, absorbance 650 nm, 90 min; inhibition, % at 9.99 µM; hit rate 0.05% among 350,000;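 active = mean replicate inhibition above about 25%, with every replicate also reaching it, limit read from the data, passing the limit was not always enough; inconclusive = only one of those two criteria met; inactive = neither criterion met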
# Numbers without * were called inactive; ? = inconclusive; nt = not tested or not shown.
SMILES,DENV2 CPE rescue,Rtt109 HAT inh,PDI inh,SIRT5 block,ERp5 inh
CCN1[C@H](C(=O)NCc2ccccc2)[C@@H](CO)[C@@H]2Cn3c(ccc(-c4ccncc4)c3=O)[C@@H]21,6,nt,nt,19*,7
CCc1ccc(NC(=O)CSCc2nc(N)nc(Nc3ccccc3CC)n2)cc1,nt,1,2,nt,nt
C[C@@H]1CCCCO[C@@H](CN(C)C(=O)CCCN(C)C)[C@H](C)CN([C@@H](C)CO)C(=O)c2cc(NC(=O)c3ccncc3)ccc2O1,-2,nt,nt,nt,nt
CCCNC(=O)N1C[C@@H](C)[C@H](OC)CN(C)C(=O)c2ccc(NS(C)(=O)=O)cc2OC[C@H]1C,9,nt,nt,nt,13
CCC(=O)N1CC2(C1)[C@@H](c1ccc(-c3ccc(F)cc3)cc1)[C@H](CO)N2C(=O)CC,27*,nt,nt,0,7
C[C@H]1CN([C@@H](C)CO)C(=O)c2cc(NC(=O)NC3CCCCC3)ccc2O[C@@H]1CN(C)S(=O)(=O)c1ccccc1,-9,nt,nt,-1,-1
C[C@@H]1CN([C@H](C)CO)C(=O)c2cccc(NC(=O)CCCCCC(=O)Nc3ccccc3N)c2O[C@@H]1CN(C)Cc1ccc(-c2ccccc2)cc1,36*,nt,nt,14,7
C[C@@H]1CN([C@@H](C)CO)C(=O)Cc2cc(NC(=O)NC3CCCCC3)ccc2O[C@H]1CN(C)S(=O)(=O)c1ccc(F)cc1,-1,nt,nt,-2,-9
C[C@@H]1CN([C@@H](C)CO)C(=O)Cc2cc(NC(=O)Nc3cccc4ccccc34)ccc2O[C@H]1CN(C)S(C)(=O)=O,1,nt,nt,7,6
Cc1ccccc1OCC(O)CN1CCCCC1 (configuration not stated),5,20,8,-2,3
O=C(c1ccccc1Cc1ccccc1)N1CCN(S(=O)(=O)c2ccccc2F)CC1,10,4,4,0,2
CCCNC(=O)N1CC2(CCN(C(=O)c3ccncc3)CC2)c2c([nH]c3cc(OC)ccc23)[C@H]1CO,-9,nt,nt,6,1
C[C@H](CO)N1C[C@H](C)[C@@H](CN(C)Cc2ccc(Oc3ccccc3)cc2)Oc2c(NC(=O)CCCCCC(=O)Nc3ccccc3N)cccc2C1=O,-4,nt,nt,22*,10
CCC(=O)N1C[C@@H](C)[C@H](OC)CN(C)C(=O)c2cc(NS(=O)(=O)CC)ccc2OC[C@@H]1C,9,nt,nt,-5,2
CC(C)NC(=O)Nc1ccc2c(c1)C(=O)N([C@@H](C)CO)C[C@@H](C)[C@H](CN(C)C(=O)Nc1ccc3c(c1)OCO3)O2,28*,nt,nt,-1,15
Cc1ccccc1N(C(=O)c1ccco1)C(C(=O)NC1CCCC1)c1cccnc1 (configuration not stated),-1,3,2,2,1
Cc1c(Cl)cccc1NC(=O)C1CC(=O)N(C2CCCC2)C1 (configuration not stated),-5,4,-6,-1,-7
CO[C@H](CN(C)CC1CCOCC1)[C@@H](C)CN(C(=O)Nc1ccc(F)cc1)[C@H](C)CO,0,nt,nt,-4,4
CCCNC(=O)[C@@H]1c2ccccc2C(=O)N(Cc2ccccc2OC)[C@H]1c1ccc(CO)cc1,34*,nt,nt,-2,0
COc1ccc(NC(=O)N(C)C[C@H]2OCCCC[C@@H](C)Oc3ccc(NC(=O)CCC(F)(F)F)cc3C(=O)N([C@@H](C)CO)C[C@@H]2C)cc1,-9,nt,nt,3,5
O=C(CSc1nc2ccsc2c(=O)n1CC1CCC(C(=O)O)CC1)c1ccc(Cl)cc1 (configuration not stated),2,2,6,16*,-2
C#CC1(NC(=O)NC(C)C)CCCCC1,-2,-2,-2,94*,-2
Cc1cccc(C(=O)OCC(=O)NC(=O)c2ccccc2)c1O,3,-9,-8,16*,3
CC(C)CC#Cc1ccc2c(c1)O[C@H](CN(C)C(=O)C1CCCCC1)[C@H](C)CN([C@@H](C)CO)S2(=O)=O,7,nt,nt,22*,-8
Cc1ccc(CNC(=O)Nc2ccc(F)cc2)n1C,11,-1,0,1,4
C/C=C/c1ccc([C@@H]2[C@@H](CO)N3C(=O)CN(Cc4ccccc4)C[C@H]23)cc1,25*,nt,nt,-6,1
CCCC#Cc1cnc2c(c1)C(=O)N([C@@H](C)CO)C[C@H](C)[C@H](CN(C)C(=O)c1ccc3c(c1)OCO3)O2,-3,nt,nt,2,-8
